Data as given in PubChem BioAssay AID811 (The Scripps Research Institute Molecular Screening Center, 2007).
The whole screen tested about 16,000 compounds, of which about 10 (0.06%) were called active. Shown is part of a subset that was picked to be rich in actives. A number with no mark means an inactive call. No stated cut-off is given here; in the data, active means inhibition above about 45%; inactive means the rest.

molecular target: Toll-like receptor 4 (Homo sapiens) (UniProt O00206); assay: inhibitors of human TLR4-MyD88 binding (AID 811); settings: Cell-based TLR4-MyD88 binding inhibition assay; at 10 µM; stronger effect = higher value
Sequence (O00206 whole entry, looked up): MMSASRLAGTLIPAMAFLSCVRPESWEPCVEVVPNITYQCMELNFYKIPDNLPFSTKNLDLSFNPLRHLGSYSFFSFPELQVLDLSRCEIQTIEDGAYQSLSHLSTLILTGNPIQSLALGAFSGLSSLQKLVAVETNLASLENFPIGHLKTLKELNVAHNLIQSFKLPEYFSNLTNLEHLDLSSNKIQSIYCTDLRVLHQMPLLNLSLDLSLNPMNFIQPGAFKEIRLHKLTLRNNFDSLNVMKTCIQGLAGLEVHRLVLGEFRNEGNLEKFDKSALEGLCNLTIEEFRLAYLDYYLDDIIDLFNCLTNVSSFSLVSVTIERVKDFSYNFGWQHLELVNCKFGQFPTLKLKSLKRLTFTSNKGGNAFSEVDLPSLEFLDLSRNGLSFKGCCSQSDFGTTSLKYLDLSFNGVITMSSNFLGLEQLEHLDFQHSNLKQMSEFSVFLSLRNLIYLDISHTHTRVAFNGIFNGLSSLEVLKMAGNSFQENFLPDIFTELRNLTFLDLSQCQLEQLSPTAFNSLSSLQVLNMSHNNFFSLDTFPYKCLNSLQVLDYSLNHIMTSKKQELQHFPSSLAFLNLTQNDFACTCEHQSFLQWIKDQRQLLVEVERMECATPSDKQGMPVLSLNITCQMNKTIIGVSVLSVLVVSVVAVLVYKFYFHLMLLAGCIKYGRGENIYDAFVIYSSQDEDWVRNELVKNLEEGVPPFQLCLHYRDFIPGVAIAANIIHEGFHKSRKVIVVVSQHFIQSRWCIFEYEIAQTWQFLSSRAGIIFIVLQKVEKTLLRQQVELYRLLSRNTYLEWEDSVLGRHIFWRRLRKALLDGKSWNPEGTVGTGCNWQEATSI

Compound | inhibition
Cc1ccccc1NC(=O)NCc1ccco1 | 0.5%
CCCN(CCC)S(=O)(=O)c1ccc(C(=O)O/N=C(\C)c2ccccc2O)cc1 | 0.96%
CCOC(=O)C1=C(C)NC(=O)NC1c1ccc(-c2cccc([N+](=O)[O-])c2)o1 (centres undefined) | -3.21%
CC(C)(C)NC(=O)N/N=C/c1[nH]ncc1Br | 20.8%
O=C(Nc1ccc(I)cc1Cl)C(=S)NCc1cccs1 | 3.66%
FC(F)(F)c1cccc(NC(=S)NNc2nccc(C(F)(F)F)n2)c1 | 14.4%
Cc1cc2nsnc2cc1Cl | 0.39%
COc1cccc(OCc2ccccc2)c1C#N | -5%
CC(C)(C)C(=O)OCC(N)=S | -7.02%
CSc1nc(N/C=C(\C#N)C(=O)c2cccs2)n2nc(C)cc2n1 | -2.59%
N#CCc1ccc(OC(=O)c2cccnc2)cc1 | -3.47%
COC(=O)c1cnc(N2CCCN(C(=O)C3COc4ccccc4O3)CC2)nc1C(F)(F)F (centres undefined) | -1.67%
N/C(=N\OC(=O)c1ccc([N+](=O)[O-])o1)c1ccc(OCc2ccc(Cl)cc2)c(Cl)c1 | -0.21%
Cn1cc(C(=O)c2ccc(Cl)cc2)cc1/C=C(\C#N)S(=O)(=O)c1ccc(C(F)(F)F)cn1 | -4.67%
Cc1cc(/C(N)=N/OC(=O)c2cccs2)c(-c2ccccc2)o1 | 3.39%
COc1ccc(/C=N/Nc2nc(C)cc(=O)[nH]2)c(OC)c1 | -3.66%
Cn1cc(C(=O)Nc2ccc(F)c(Cl)c2)c(N)n1 | -11.3%
CCCCc1ccc(S(N)(=O)=O)cc1 | -0.44%
Cc1ccc(C(=O)N2CCN(c3cccc4[nH]ccc34)CC2)cc1 | -3.77%
N/C(=N\S(=O)(=O)c1ccc(Cl)cc1)N1CCOCC1 | -3.11%
O=[N+]([O-])c1ccc(N2CCC2)cc1 | 8.05%
CN(C)C(=S)Nc1ccc(Br)cc1Cl | -2.8%
Cc1noc(C)c1S(=O)(=O)Nc1cc(C(F)(F)F)ccc1N1CCOCC1 | 3.25%
Oc1[nH]c2ccc(F)cc2c1N=NC(=S)NC1CC2C=CC1C2 (centres undefined) | -1.4%
COC(=O)/C=C/c1cn(C2OCC(CO)C2O)c(=O)[nH]c1=O (centres undefined) | 5.73%

Compound | inhibition
CC(=O)c1nnc2cc(C)nn2c1C | 3.88%
CCOC(=O)CNC(=O)c1ccc(-c2cccc([N+](=O)[O-])c2)o1 | 2.51%
Cc1ccc2oc(=O)n(CC/C(N)=N/OC(=O)c3ccc(C(F)(F)F)nc3C)c2c1 | 8.34%
CC(=O)Nc1ccc(C)cc1N=Cc1ccncc1 | -3.13%
NC(=NC(=O)CCn1c(=O)oc2ccccc21)c1cc(Cl)cc(Cl)c1 | -2.8%
COC(=O)CCN1CCc2cc(N=Nc3ccc(C(F)(F)F)cc3)ccc21 | 3.28%
CSc1sc(C(=O)Nc2cccc(C(F)(F)F)c2)cc1S(=O)(=O)C(C)C | 0%
O=c1[nH]c2ccccc2s1 | 2.88%
CCOC(=O)c1cnc2c(S(=O)(=O)C(C)C)csc2c1Sc1cccc(Cl)c1 | -1.87%
Cc1cccc(-c2noc(NC(=O)O/N=C/c3ccccc3)n2)c1 | 5.92%
CC1(C)CC(=O)c2c(NCc3ccco3)sc(C#N)c2C1 | 8.27%
O=c1cc(-c2ccccc2)sc2ccc(Cl)cc12 | 5.03%
CCOc1cc(-c2cccs2)nc(N)n1 | 1.81%
O=C(Nc1ccc(OCc2ccccc2)cc1)Nc1ccc2c(c1)C(=O)OC2 | -6.75%
COc1ccc(-c2csc(-c3cc(C)on3)n2)cc1 | 7.05%
Cc1cc(NCc2cccnc2)no1 | -4.99%
O=c1[nH]c2c(=O)[nH]c(=S)[nH]c2nc1/C=C(\O)c1ccccc1 | -4.76%
O=S(=O)(Nc1ccc2[nH]ccc2c1)c1cccs1 | 14.7%
O=[N+]([O-])c1ccc2c(c1)CCN2S(=O)(=O)c1ccccc1 | -5.05%
O=C(O)c1onc2ccccc12 | -3.17%
O=C(Oc1ccc(Cl)cc1)c1snnc1-c1ccccc1 | -12.5%
CC(C)CC(F)Cc1cnc(=O)[nH]c1 (centres undefined) | -2.36%
O=c1[nH]c2cc(Cl)c(Cl)cc2n1-c1ccncc1 | -5.56%
NS(=O)(=O)c1cc(Br)ccc1I | -0.48%
CC(CC(=O)O)Oc1ccc(Cl)cc1[N+](=O)[O-] (centres undefined) | -0.53%

Compound | inhibition
N#Cc1cccnc1NNC(=O)c1ccccc1C(=O)O | 4.06%
N#Cc1nc(-c2ccccc2)c(-c2ccccc2)nc1C#N | 9.3%
CCCc1nc(N)ncc1C(=O)OCC | -3.52%
COC(C)(OC)c1ccc(C#N)c(=S)[nH]1 | -5.59%
Cc1nn(C)c(C)c1Sc1nccc(-c2cccnc2)n1 | -8.01%
COC(=O)c1sccc1-c1ccc(/C(C)=N/NC(N)=O)o1 | 0.98%
CNC(=O)c1ccccc1I | -1.84%
OCCNc1nc2ccccc2[nH]1 | -3.29%
N/C(Cc1ccc(F)cc1F)=N\OC(=O)c1cccc(C(F)(F)F)c1 | 2.07%
O=C(O)CC(CC(=O)N1CCOCC1)c1ccccc1 (centres undefined) | -5.3%
N#CC(c1cc2ccccc2cn1)c1ccc2c(c1[N+](=O)[O-])C(=O)c1ccccc1C2=O (centres undefined) | 8.07%
FC(F)(F)c1ccc(Cl)c(NC(=S)NN=C2CCCCCC2)c1 | 0.56%
CCOC(=O)c1cc(Sc2ccccc2N)cc(C(=O)OCC)n1 | -13.8%
Cc1cc(S(=O)(=O)O/N=C(\N)c2snnc2C)cc(C)c1F | 11.7%
CS(=O)(=O)c1ccc(C(=O)Nc2cccc(Cl)c2)cc1 | -0.58%
Cc1onc(-c2ccccc2)c1C(=O)Nc1ccc(/C(C#N)=C/c2ccccn2)cc1 | -8.57%
N#CCSc1ccc2ccccc2c1 | -1.93%
CCOC(=O)c1c(NS(=O)(=O)c2cccc3nsnc23)sc(C)c1C | -17.3%
CSc1c(C#N)c(N)nc(SCC(=O)c2ccc(OC(F)F)cc2)c1C#N | 1.37%
Cc1nnc(Sc2ccc([N+](=O)[O-])c(Sc3nnc(C)s3)n2)s1 | -6.36%
CCOC(=O)Cn1cc(Cl)ccc1=O | -0.56%
O=C1C=C(SCC(=O)c2ccccc2)SC(c2ccc(Cl)cc2)C1 (centres undefined) | -2.02%
NC(=O)c1ccccc1OCCOc1ccccc1C(N)=O | -25.3%
Cc1nc(C(=O)NNC(=S)Nc2ccccc2C(F)(F)F)cs1 | -3.73%
Cc1nnsc1C(=O)N/N=C/c1ccccc1Cl | -4.11%

Compound | inhibition
Cc1ccc2sc(NC(=O)NC(=O)c3c(Cl)cccc3Cl)nc2c1 | -10.8%
CCCN(CCC)S(=O)(=O)c1ccc(C(=O)NNC(=O)c2cc(OC)c(OC)c(OC)c2)cc1 | -4.25%
O=C(NCc1ccccc1)c1cc2sccc2s1 | 3.11%
O=C(NC(=O)c1ccno1)Nc1ccccc1Cl | -1.38%
C=CCn1c(SCC(=O)Nc2nnc(-c3cccs3)s2)nnc1-c1ccco1 | -3.96%
CC(C)[C@H]1COC(c2cccc(C3=N[C@@H](C(C)C)CO3)n2)=N1 | 5.5%
O=S(=O)(CCSc1ccc(C(F)(F)F)cn1)CCSc1ccc(C(F)(F)F)cn1 | 2.94%
CC(=O)Nc1ccc(/C(N)=N/O)cc1 | 1.86%
O=C(c1ccc(Oc2ccc(Cl)cc2)c([N+](=O)[O-])c1)N1CCCC1 | 0.91%
NC(=O)c1c(C(F)(F)F)cc(C(F)(F)F)cc1C(F)(F)F | -6.47%
NS(=O)(=O)c1cccc(NC(=O)c2ccccc2)c1 | 2.32%
C/C(=N\O)C(C)(C)Nc1ccc(C(C)(C)C)cc1 | 0.91%
c1csc(-c2ccc(-c3ccon3)s2)c1 | -1.22%
N/C(=N\OC(=O)c1cccc(Cl)c1)c1ccc2nonc2c1 | 1.32%
O=c1oc2c3ccccc3c3oc(=O)sc3c2s1 | 50.3% (active)
CSc1ccc(C(F)(F)F)cc1C(=O)/C=C/N(C)C | -5.34%
c1ccc(-n2cccc2)c(N2CCCCC2)c1 | -11.1%
Cc1nc2sc(-c3ccccc3)cc2c(=O)o1 | 4.05%
CC1(C)CC(=O)C=C(N2CCOCC2)C1 | -0.03%
COC(=O)c1cnc(Oc2ccc(N)cc2)cc1C(F)(F)F | -9.53%
COc1ccc(OCCC(=O)NNC(=S)Nc2cc(Cl)ccc2Cl)cc1 | -3.16%
CCOC(=O)CN1C(=O)/C(=C\c2ccc(C)o2)N=C1c1ccccc1 | 0.42%
Cc1c(N/N=C(\C#N)c2nc3ccccc3[nH]2)c(=O)n(-c2ccccc2)n1C | 3.99%
CS/C(=N\S(=O)(=O)c1ccccc1)NNc1ccccc1 | -1.96%
